Inconclusive results are not listed. Entries that show only a call come without a potency. Active and inactive are the calls of the source. Unless noted, the call rests on the fitted dose curve; in most records, active means well fitted curve in the direction sought with a large enough effect in the repeat runs; inconclusive means weak or mixed curves; inactive means no such curve, though single readings can be large; an effect the other way counts as inactive or inconclusive. Where a SMILES comes first, the peptide text is derived from it. [ ]: non-standard residue; d: D form. pGlu = O=C1CC[C@@H](C(=O)O)N1
Tests used:
[1] = target: Estrogen receptor (Homo sapiens) (UniProt P03372); assay: qHTS assay to identify small molecule antagonists of the estrogen receptor alpha (ER-alpha) signaling pathway (AID 743069; active means well fitted curve in the direction sought with a large enough effect in the signal ratio in the repeat runs, not every such curve was filed as active; the % refers to the signal ratio)
Sequence of Estrogen receptor (Homo sapiens) (P03372 whole entry, looked up): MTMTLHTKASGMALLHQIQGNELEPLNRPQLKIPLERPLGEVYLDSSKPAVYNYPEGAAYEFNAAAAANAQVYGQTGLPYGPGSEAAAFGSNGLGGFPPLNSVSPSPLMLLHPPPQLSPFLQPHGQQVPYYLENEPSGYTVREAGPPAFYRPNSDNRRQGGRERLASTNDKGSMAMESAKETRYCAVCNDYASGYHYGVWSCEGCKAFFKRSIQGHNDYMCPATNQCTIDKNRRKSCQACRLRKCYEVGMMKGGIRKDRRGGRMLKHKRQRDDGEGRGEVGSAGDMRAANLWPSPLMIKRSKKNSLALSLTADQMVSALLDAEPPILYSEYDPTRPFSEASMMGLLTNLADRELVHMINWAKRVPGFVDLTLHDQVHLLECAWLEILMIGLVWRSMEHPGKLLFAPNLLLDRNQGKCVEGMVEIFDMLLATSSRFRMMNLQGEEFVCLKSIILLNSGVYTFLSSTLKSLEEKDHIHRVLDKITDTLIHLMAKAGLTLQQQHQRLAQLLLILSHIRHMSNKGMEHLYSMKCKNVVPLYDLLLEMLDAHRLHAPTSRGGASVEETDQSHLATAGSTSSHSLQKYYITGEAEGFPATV
In short: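 Compound effects are measured against 17beta-estradiol stimulation in HEK293 cells with a UAS-controlled beta-lactamase reporter for ER-alpha. Exposure lasts 18 hr at 37C; LiveBLAzer B/G FRET substrate follows for 2 hr at room temperature.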

[2] = qHTS assay to identify small molecule antagonists of the estrogen receptor alpha (ER-alpha) signaling pathway - cell viability counter screen (AID 743074; calls by dose curve;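 further: HEK293 cells carrying ER-alpha-UAS-bla reporter stimulated with 17beta-estradiol; nearly all actives have a fitted effect of over 45% in size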)
[3] = target: Estrogen receptor (Homo sapiens) (UniProt P03372); assay: qHTS assay to identify small molecule agonists of the estrogen receptor alpha (ER-alpha) signaling pathway (AID 743075; calls by dose curve)
[4] = target: Estrogen receptor (Homo sapiens) (UniProt P03372); assay: qHTS assay to identify small molecule agonists of the estrogen receptor alpha (ER-alpha) signaling pathway using the BG1 cell line (AID 743079); further: nearly all actives have a fitted effect of over 20% in size
[5] = qHTS assay to identify small molecule antagonists of the estrogen receptor alpha (ER-alpha) signaling pathway using the BG1 cell line (AID 743080; calls by dose curve; further: series mostly up to about 70 µM; nearly all actives have a fitted effect of over 25% in size)
In short: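 Antagonist mode: compounds in DMSO were pinned onto BG1-Luc-4E2 cells alongside 17beta-estradiol agonist, incubated 21.5 h, and ERE-driven luciferase measured with ONE-Glo. Cytotoxicity was multiplexed using CellTiter-Fluor fluorescence.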

[6] = qHTS assay to identify small molecule antagonists of the estrogen receptor alpha (ER-alpha) signaling pathway using the BG1 cell line - cell viability counter screen (AID 743081);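 further: compound given together with 17beta-estradiol as the ER stimulus; series mostly up to about 70 µM; nearly all actives have a fitted effect of over 45% in size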
[7] = qHTS assay to identify aromatase inhibitors - cell viability counter screen (AID 743084);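 further: cells stimulated with testosterone during compound exposure; nearly all actives have a fitted effect of over 55% in size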
[8] = qHTS assay to identify small molecule that activate the aryl hydrocarbon receptor (AhR) signaling pathway - cell viability counter screen (AID 743086);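 further: HepG2 liver cells carrying the AhR DRE luciferase reporter; series mostly up to about 70 µM; nearly all actives have a fitted effect of over 45% in size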
In short: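 Cytotoxicity counter screen: CellTiter-Fluor signal (30 min, 37 C) in 4000 HepG2 cells/well carrying the DRE-luciferase reporter, following 24 h compound exposure at 37 C.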

[9] = target: Peroxisome proliferator-activated receptor gamma (Homo sapiens) (UniProt P37231); assay: qHTS assay to identify small molecule agonists of the peroxisome proliferator-activated receptor gamma (PPARg) signaling pathway (AID 743094; active means well fitted activation curve with a large enough effect in the signal ratio in the repeat runs, not every such curve was filed as active; the % refers to the signal ratio; further: potency means the concentration at half of the fitted maximal effect)
Sequence of Peroxisome proliferator-activated receptor gamma (Homo sapiens) (P37231 whole entry, looked up): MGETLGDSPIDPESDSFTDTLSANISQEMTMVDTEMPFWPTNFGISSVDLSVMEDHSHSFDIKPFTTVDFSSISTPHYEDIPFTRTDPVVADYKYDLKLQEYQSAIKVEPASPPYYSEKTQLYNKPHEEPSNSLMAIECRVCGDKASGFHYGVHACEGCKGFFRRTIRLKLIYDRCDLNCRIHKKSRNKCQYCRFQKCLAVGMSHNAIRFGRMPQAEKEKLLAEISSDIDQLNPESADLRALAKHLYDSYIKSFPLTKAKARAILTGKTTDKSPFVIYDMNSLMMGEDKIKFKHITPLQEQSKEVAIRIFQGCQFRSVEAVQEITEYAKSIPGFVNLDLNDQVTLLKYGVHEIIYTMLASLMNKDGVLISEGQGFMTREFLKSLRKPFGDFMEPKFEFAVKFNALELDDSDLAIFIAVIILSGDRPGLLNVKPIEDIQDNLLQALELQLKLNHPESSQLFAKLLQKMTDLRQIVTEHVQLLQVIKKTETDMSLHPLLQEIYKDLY
In short: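 Compounds dissolved in DMSO were added to PPARg UAS-bla HEK293H cells for 17 h at 37C, and reporter expression was quantified by fluorescence intensity after 1 h with LiveBLAzer B/G FRET substrate.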

[10] = qHTS assay to identify small molecule antagonists of the peroxisome proliferator-activated receptor gamma (PPARg) signaling pathway - cell viability counter screen (AID 743194); further: nearly all actives have a fitted effect of over 55% in size
In short: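 Viability was measured as CellTiter-Glo luminescence in GeneBLAzer PPARg UAS-bla HEK293H cells. These cells had been exposed 17 h at 37 C to compounds together with rosiglitazone at 50 nM final, with the beta-lactamase readout taken in the same wells.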

[11] = qHTS assay for small molecule agonists of the antioxidant response element (ARE) signaling pathway (AID 743202; active means well fitted activation curve with a large enough effect in the signal ratio in the repeat runs, not every such curve was filed as active; the % refers to the signal ratio)
In short: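 An ARE-responsive beta-lactamase gene stably integrated in HepG2 cells serves as reporter. After 5 h plating and 16 h compound incubation at 37 C, fluorescence of the B/G FRET substrate was measured.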

[12] = qHTS assay for small molecule activators of the heat shock response signaling pathway - cell viability counter screen (AID 743209); further: nearly all actives have a fitted effect of over 50% in size
In short: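 Readout: CellTiter-Glo luminescence, 30 min at room temperature. System: HSE-bla HeLa cells, 1500/well, plated overnight. Treatment: compounds in DMSO, 5 h at 37 C.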

[13] = qHTS assay to identify small molecule agonists of the peroxisome proliferator-activated receptor delta (PPARd) signaling pathway - cell viability counter screen (AID 743211); further: nearly all actives have a fitted effect of over 55% in size
In short: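 Counter screen for cytotoxicity run in parallel with the PPARd reporter screen. Beta-lactamase reporter HEK293H cells exposed to compounds 17 h; ATP-based CellTiter-Glo luminescence quantified viability.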

[14] = qHTS assay for small molecule agonists of the antioxidant response element (ARE) signaling pathway - cell viability counter screen (AID 743203; calls by dose curve; further: nearly all actives have a fitted effect of over 55% in size)
In short: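 Following 16 hrs of compound treatment at 37C, HepG2 cells with an ARE-controlled beta-lactamase gene were lysed with CellTiter-Glo. Luminescence was read after 30 min at room temperature.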

[15] = qHTS assay for small molecule activators of the heat shock response signaling pathway (AID 743210; active means well fitted activation curve with a large enough effect in the signal ratio in the repeat runs, with a control signal flat, not every such curve was filed as active; the % refers to the signal ratio;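 further: HeLa cells with beta-lactamase reporter driven by heat shock elements; series mostly up to about 63 µM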)
In short: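 In HSE-bla HeLa cells, 5 h compound incubation (37 C) precedes addition of LiveBLAzer B/G substrate; after 2.5 h at room temperature, fluorescence intensity indicates reporter induction.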

[16] = target: Aromatase (Homo sapiens) (UniProt P11511); assay: qHTS assay to identify aromatase inhibitors (AID 743083)
Sequence of Aromatase (Homo sapiens) (P11511 whole entry, looked up): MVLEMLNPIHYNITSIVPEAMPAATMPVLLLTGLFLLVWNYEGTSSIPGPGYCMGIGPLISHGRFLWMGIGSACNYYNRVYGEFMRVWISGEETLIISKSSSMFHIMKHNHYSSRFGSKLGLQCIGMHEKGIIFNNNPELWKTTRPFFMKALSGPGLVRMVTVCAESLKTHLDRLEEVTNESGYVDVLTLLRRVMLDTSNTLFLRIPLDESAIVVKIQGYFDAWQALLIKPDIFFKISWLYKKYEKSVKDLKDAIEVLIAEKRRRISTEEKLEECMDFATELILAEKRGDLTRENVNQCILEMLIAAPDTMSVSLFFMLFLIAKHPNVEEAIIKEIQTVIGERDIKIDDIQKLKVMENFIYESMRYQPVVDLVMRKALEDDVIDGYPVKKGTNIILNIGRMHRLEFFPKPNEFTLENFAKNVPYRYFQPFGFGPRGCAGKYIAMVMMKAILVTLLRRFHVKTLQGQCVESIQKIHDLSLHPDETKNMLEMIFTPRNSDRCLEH

[17] = target: Aryl hydrocarbon receptor (Homo sapiens) (UniProt P35869); assay: qHTS assay to identify small molecule that activate the aryl hydrocarbon receptor (AhR) signaling pathway (AID 743085);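 further: HG2L7.5c1 human HepG2 liver cells with stably integrated DRE-driven firefly reporter; series mostly up to about 70 µM; nearly all actives have a fitted effect of over 15% in size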
Sequence of Aryl hydrocarbon receptor (Homo sapiens) (P35869 whole entry, looked up): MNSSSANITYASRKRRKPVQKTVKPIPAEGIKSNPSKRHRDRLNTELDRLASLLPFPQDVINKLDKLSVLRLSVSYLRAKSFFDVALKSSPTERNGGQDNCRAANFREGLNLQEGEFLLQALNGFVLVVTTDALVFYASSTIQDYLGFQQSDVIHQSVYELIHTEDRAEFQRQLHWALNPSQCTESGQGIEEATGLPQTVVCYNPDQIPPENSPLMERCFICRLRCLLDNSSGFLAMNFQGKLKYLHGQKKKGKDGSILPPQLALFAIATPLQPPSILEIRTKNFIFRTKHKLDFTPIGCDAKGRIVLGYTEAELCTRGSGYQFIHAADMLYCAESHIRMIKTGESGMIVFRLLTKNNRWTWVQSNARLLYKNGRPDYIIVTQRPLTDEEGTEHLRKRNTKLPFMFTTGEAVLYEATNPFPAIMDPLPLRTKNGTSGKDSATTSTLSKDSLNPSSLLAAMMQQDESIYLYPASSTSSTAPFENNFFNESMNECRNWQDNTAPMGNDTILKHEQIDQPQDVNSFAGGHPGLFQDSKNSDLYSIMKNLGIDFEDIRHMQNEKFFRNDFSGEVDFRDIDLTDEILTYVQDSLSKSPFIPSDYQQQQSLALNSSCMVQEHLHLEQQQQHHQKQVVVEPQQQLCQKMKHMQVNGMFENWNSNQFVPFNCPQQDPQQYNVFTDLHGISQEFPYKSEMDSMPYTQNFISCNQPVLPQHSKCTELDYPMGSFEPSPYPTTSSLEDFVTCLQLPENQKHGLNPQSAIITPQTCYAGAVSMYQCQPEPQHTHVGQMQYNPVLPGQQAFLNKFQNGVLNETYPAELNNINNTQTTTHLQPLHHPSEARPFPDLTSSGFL
In short: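 Compounds were tested in HepG2 hepatocellular carcinoma cells harbouring a stably integrated luciferase gene under control of 20 DREs. Increased reporter signal after 24 h treatment at 37C was taken as AhR activation.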

[18] = target: Peroxisome proliferator-activated receptor gamma (Homo sapiens) (UniProt P37231); assay: qHTS assay to identify small molecule antagonists of the peroxisome proliferator-activated receptor gamma (PPARg) signaling pathway (AID 743191; calls by dose curve; further: series mostly up to about 63 µM; nearly all actives have a fitted effect of over 30% in size)
In short: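 Beta-lactamase reporter under UAS control in HEK293H PPARg-bla cells; compound treatment 17 h at 37C. Read-out: fluorescence intensity after 1 h room-temperature incubation with LiveBLAzer B/G FRET substrate.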

Row | Structure (SMILES) | Potency [1] | Potency [2] | Potency [3] | Potency [4] | Potency [5] | outcome [6] | Potency [7] | Potency [8] | Potency [9] | outcome [10] | Potency [11] | outcome [12] | outcome [13] | outcome [14] | outcome [15] | outcome [16] | Potency [17] | Potency [18]
1 | C[N+](C)(C)CCCCCCCCCC[N+](C)(C)C | inactive | inactive | inactive | inactive | inactive | inactive | inactive | inactive | inactive | inactive | inactive | inactive | inactive |  |  |  |  | 
2 | CCOc1c(N2CCOCC2)cnn(C)c1=O |  |  |  |  |  |  |  |  |  | inactive |  | inactive | inactive | inactive | inactive |  |  | 
3 | NC(=O)Cc1cccc2ccccc12 |  | inactive |  |  |  | inactive | inactive | inactive | inactive | inactive |  | inactive | inactive | inactive | inactive | inactive | inactive | inactive
4 | CC[N+](CC)(CC(=O)Nc1c(C)cccc1C)Cc1ccccc1 (tested in a mixture with another compound) |  | inactive |  |  |  | inactive | inactive | inactive | inactive | inactive | inactive | inactive | inactive |  |  | inactive |  | inactive
5 | CCN(CC#N)c1cccc(C)c1 |  | inactive | inactive | inactive | inactive | inactive | inactive | inactive | inactive | inactive | inactive | inactive | inactive | inactive | inactive | inactive | inactive | 
6 | C=C(C)C(=O)OCC(O)CO (stereo unspecified) |  |  |  |  |  |  |  |  |  | inactive | inactive | inactive | inactive | inactive | inactive |  |  | inactive
7 | CNCC(O)c1ccc(O)c(O)c1 (stereo unspecified) |  |  |  |  |  |  |  |  |  | inactive | inactive | inactive | inactive | inactive | inactive |  |  | inactive
8 | COCCOCC(OC)OC |  |  |  |  |  |  |  |  |  | inactive | inactive |  | inactive | inactive | inactive |  |  | inactive
9 | CCNC(=O)[C@@H]1CCCN1C(=O)[C@H](CCCN=C(N)N)NC(=O)[C@H](CC(C)C)NC(=O)CNC(=O)[C@H](Cc1ccc(O)cc1)NC(=O)[C@H](CO)NC(=O)[C@H](Cc1c[nH]c2ccccc12)NC(=O)[C@H](Cc1cnc[nH]1)NC(=O)[C@@H]1CCC(=O)N1 ([pGlu]HWSYGLRP-NHEt) |  |  |  |  |  |  |  |  |  | inactive | inactive | inactive | inactive | inactive | inactive |  |  | inactive
10 | CCCC(=O)O[C@]1(C(=O)CC)CC[C@H]2[C@@H]3CCC4=CC(=O)CC[C@]4(C)[C@H]3[C@@H](O)C[C@@]21C |  |  |  |  |  |  |  |  |  | inactive |  | inactive |  | inactive | inactive |  |  | 
11 | CCOCC(C)O (stereo unspecified) | inactive | inactive | inactive | inactive | inactive | inactive | inactive |  | inactive | inactive | inactive |  | inactive | inactive | inactive | inactive | inactive | inactive
12 | CN1C(C)(C)CC(O)CC1(C)C |  | inactive | inactive | inactive |  | inactive | inactive | inactive | inactive | inactive | inactive | inactive | inactive | inactive | inactive | inactive |  | 
13 | Cc1coc2ccccc2c1=O |  |  |  |  |  |  |  |  |  | inactive | inactive | inactive | inactive |  | inactive |  |  | inactive
14 | CC(=O)Nc1ccc(OCC(O)CNC(C)C)cc1 (stereo unspecified) |  | inactive |  |  |  | inactive | inactive | inactive | inactive | inactive | inactive | inactive | inactive | inactive | inactive | inactive | inactive | inactive
15 | CCOC(=O)C(=O)CCCCCCl |  |  |  |  |  |  |  |  |  | inactive | inactive | inactive | inactive | inactive | inactive |  |  | inactive
16 | CO[C@@]1(NC(=O)C(C(=O)O)c2ccc(O)cc2)C(=O)N2C(C(=O)O)=C(CSc3nnnn3C)CO[C@@H]21 (stereo partly specified) |  | inactive | inactive | inactive | inactive |  | inactive | inactive | inactive | inactive | inactive |  | inactive | inactive | inactive | inactive | inactive | 
17 | Clc1cc(Cl)cc(Cl)c1 | inactive | inactive | inactive | inactive |  | inactive | inactive | inactive | inactive | inactive | inactive | inactive | inactive | inactive | inactive | inactive | inactive | 
18 | CN(C)CCCCCCN(C)C |  |  |  |  |  |  |  |  |  | inactive |  | inactive | inactive | inactive | inactive |  |  | 
19 | O=C(O)CCCC[P+](c1ccccc1)(c1ccccc1)c1ccccc1 |  |  |  |  |  |  |  |  |  | inactive | inactive | inactive | inactive | inactive | inactive |  |  | inactive
20 | Cc1onc(-c2c(Cl)cccc2Cl)c1C(=O)Cl |  |  |  |  |  |  |  |  |  | inactive |  | inactive | inactive | inactive | inactive |  |  | 
21 | C=CN1CCCCCC1=O |  | inactive |  |  |  | inactive |  | inactive |  | inactive | inactive | inactive |  | inactive | inactive |  |  | 
22 | CCCCc1nc(Cl)c(CO)n1Cc1ccc(-c2ccccc2-c2nn[nH]n2)cc1 |  | inactive |  |  |  | inactive | inactive | inactive | 23.9 µM (active) | inactive |  |  | inactive | inactive | inactive | inactive | inactive | inactive
23 | CCN(Cc1ccccc1)c1ccccc1 | inactive | inactive | inactive | inactive | inactive | inactive | inactive | inactive | inactive | inactive |  | inactive | inactive | inactive | inactive | inactive | inactive | inactive
24 | CC(COc1ccccc1)NN (stereo unspecified) |  | inactive | inactive | inactive | inactive | inactive | inactive | inactive | inactive | inactive | inactive | inactive | inactive | inactive | inactive | inactive |  | 
25 | COc1cccc(OC)c1C(=O)N[C@@H]1C(=O)N2[C@@H]1SC(C)(C)[C@@H]2C(=O)O |  | inactive |  |  |  | inactive |  | inactive | inactive | inactive |  | inactive | inactive | inactive |  | inactive | inactive | 
26 | O=[N+]([O-])c1cncn1CCN1CCOCC1 |  |  |  |  |  |  |  |  |  | inactive | inactive | inactive | inactive | inactive | inactive |  |  | inactive
27 | CCCCCCCCCC[N+](C)(C)[O-] |  | inactive | inactive | inactive | inactive | inactive | inactive | inactive |  | inactive |  | inactive | inactive | inactive | inactive | inactive | inactive | 
